Tests used:
Experiment in all cases: log2 ratio of Biotin-Ahx-Ub-VS probe labelling (fragment/DMSO); higher = less target engagement (more negative = stronger competition), active = hit call of the paper (q ≤ 0.05, log2 ratio ≤ -1)
Details in all cases: compound concentration: 200 uM; treatment time: 3 h
[1] = biological target: T1, OTUD6B (UniProt Q8N6M0)
T1 sequence (whole entry): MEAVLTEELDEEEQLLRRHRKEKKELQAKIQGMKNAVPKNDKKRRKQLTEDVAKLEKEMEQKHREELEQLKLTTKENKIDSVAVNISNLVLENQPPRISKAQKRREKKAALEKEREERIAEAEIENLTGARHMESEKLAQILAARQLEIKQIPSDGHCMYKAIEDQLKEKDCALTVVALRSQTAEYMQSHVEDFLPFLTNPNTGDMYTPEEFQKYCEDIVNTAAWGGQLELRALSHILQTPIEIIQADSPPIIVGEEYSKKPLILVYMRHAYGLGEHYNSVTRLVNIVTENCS
Summary of the method: (§1)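 Fragment (200 µM) or vehicle was incubated for 3 h with triplicate HEK293T lysate samples of 495 µg, which were then treated with Biotin-Ahx-Ub-VS at 0.5 µM final for 1 h. Labelled DUBs were enriched on NeutrAvidin, digested with LysC and trypsin, and analysed by diaPASEF LC-MS/MS. Values are average log2 fragment/vehicle ratios from an unpaired t-test on global-median-normalised Spectronaut label-free quantities, using proteins with ≥2 unique peptides.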

[2] = biological target: T2, OTUD7B (UniProt Q6GQQ9)
T2 sequence (whole entry): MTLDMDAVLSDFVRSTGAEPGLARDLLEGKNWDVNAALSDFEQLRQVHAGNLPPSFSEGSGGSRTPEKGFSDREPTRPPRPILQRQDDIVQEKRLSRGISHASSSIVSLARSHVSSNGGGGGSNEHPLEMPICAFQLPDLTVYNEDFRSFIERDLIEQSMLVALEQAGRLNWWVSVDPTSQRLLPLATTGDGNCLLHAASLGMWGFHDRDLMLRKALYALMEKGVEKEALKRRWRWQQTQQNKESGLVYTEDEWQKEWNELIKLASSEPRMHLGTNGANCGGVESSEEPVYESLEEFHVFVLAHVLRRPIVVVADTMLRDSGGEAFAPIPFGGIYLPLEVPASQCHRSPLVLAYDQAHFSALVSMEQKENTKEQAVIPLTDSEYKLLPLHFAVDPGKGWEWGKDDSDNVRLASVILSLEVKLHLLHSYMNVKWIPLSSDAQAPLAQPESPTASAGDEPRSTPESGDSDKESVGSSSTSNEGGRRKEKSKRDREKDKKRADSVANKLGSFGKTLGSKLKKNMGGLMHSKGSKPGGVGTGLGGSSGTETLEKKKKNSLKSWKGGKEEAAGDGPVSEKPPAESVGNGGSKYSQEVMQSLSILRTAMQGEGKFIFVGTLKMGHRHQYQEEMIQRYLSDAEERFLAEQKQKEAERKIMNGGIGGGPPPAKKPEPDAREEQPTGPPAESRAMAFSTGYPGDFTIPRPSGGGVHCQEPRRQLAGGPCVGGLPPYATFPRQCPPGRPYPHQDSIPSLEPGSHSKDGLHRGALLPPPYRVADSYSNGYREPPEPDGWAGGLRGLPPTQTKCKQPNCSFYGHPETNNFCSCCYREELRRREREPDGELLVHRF
Summary of the method: as §1

[3] = biological target: PRPF8 (UniProt Q6P2Q9)
Summary of the method: as §1

[4] = biological target: T3, PSMD7 (UniProt P51665)
T3 sequence (whole entry): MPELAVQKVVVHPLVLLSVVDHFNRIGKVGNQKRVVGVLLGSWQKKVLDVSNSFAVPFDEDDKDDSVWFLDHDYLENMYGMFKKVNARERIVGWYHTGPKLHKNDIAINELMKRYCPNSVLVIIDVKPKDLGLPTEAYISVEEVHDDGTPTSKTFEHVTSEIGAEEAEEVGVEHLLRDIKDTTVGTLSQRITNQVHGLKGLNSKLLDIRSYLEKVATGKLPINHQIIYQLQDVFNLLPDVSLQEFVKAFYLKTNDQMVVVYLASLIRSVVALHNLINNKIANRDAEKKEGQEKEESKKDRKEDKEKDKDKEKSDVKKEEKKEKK
Summary of the method: as §1

[5] = biological target: UCHL1 (UniProt P09936)
Summary of the method: as §1

[6] = biological target: T4, UCHL3 (UniProt P15374)
T4 sequence (whole entry): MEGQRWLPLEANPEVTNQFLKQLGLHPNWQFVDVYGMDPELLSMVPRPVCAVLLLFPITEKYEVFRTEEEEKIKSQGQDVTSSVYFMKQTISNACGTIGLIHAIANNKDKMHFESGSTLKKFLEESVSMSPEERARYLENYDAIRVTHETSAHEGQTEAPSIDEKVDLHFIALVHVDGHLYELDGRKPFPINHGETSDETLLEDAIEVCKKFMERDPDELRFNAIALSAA
Summary of the method: as §1

[7] = biological target: T5, UCHL5 (UniProt Q9Y5K5)
T5 sequence (whole entry): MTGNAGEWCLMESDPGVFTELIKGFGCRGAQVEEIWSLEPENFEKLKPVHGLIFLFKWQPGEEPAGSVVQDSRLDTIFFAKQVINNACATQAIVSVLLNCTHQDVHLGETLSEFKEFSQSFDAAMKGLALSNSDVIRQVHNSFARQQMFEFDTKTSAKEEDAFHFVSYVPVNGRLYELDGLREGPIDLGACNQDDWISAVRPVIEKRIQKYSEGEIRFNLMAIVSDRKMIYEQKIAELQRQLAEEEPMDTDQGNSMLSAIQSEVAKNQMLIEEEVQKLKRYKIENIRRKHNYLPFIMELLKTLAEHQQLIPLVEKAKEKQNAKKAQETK
Summary of the method: as §1

[8] = biological target: USP10 (UniProt Q14694)
Summary of the method: as §1

[9] = biological target: T6, USP15 (UniProt Q9Y4E8)
T6 sequence (whole entry): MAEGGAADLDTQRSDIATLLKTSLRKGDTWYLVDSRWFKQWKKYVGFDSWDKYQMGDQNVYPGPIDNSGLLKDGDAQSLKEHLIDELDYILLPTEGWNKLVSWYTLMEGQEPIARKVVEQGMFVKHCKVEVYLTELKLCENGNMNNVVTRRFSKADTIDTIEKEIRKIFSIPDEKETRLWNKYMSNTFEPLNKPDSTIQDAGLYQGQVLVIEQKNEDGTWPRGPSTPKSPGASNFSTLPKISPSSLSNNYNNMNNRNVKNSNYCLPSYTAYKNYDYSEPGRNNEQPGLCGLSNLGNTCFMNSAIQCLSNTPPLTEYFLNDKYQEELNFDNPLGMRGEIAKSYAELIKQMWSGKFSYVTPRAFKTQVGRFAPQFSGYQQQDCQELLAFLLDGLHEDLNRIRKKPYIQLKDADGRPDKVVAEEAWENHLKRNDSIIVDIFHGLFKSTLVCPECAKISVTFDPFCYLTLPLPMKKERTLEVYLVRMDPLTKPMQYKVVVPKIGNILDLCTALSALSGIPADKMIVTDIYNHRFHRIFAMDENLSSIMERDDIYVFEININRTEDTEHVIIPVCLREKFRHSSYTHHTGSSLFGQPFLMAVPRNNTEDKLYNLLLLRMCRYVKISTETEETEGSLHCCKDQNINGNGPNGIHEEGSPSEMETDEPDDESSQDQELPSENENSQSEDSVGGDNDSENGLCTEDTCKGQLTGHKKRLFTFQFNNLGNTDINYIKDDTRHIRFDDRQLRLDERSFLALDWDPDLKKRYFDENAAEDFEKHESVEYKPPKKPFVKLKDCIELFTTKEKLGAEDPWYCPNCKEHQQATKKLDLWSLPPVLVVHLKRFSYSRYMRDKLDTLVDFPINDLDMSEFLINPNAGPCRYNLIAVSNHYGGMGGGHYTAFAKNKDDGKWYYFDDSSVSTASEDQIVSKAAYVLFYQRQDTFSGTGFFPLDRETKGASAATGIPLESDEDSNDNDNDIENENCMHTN
Summary of the method: as §1

[10] = biological target: USP16 (UniProt Q9Y5T5)
Summary of the method: as §1

Measured: log2 ratio of Biotin-Ahx-Ub-VS probe labelling

Sequence of USP16 (Q9Y5T5 whole entry, looked up): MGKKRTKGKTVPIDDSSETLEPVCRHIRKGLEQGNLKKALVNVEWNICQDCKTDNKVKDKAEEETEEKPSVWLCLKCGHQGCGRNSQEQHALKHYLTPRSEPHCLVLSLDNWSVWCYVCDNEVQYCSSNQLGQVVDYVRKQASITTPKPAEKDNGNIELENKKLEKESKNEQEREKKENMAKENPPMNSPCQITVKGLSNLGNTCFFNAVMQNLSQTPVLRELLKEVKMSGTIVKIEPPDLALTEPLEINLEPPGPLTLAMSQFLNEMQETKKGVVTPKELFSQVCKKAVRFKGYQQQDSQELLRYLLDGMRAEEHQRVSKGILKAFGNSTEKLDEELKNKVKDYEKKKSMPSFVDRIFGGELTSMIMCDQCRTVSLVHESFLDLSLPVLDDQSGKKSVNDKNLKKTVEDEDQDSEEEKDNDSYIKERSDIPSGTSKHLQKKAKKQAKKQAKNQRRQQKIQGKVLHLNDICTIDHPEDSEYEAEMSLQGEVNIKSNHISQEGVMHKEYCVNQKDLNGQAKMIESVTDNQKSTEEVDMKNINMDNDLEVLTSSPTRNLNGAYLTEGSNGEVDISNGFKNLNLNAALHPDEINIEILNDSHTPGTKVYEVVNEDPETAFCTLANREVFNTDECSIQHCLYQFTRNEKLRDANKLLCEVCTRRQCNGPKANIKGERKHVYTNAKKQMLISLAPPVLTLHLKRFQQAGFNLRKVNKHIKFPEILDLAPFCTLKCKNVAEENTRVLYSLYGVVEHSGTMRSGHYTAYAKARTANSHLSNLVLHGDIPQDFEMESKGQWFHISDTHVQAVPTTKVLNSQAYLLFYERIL
Sequence of USP10 (Q14694 whole entry): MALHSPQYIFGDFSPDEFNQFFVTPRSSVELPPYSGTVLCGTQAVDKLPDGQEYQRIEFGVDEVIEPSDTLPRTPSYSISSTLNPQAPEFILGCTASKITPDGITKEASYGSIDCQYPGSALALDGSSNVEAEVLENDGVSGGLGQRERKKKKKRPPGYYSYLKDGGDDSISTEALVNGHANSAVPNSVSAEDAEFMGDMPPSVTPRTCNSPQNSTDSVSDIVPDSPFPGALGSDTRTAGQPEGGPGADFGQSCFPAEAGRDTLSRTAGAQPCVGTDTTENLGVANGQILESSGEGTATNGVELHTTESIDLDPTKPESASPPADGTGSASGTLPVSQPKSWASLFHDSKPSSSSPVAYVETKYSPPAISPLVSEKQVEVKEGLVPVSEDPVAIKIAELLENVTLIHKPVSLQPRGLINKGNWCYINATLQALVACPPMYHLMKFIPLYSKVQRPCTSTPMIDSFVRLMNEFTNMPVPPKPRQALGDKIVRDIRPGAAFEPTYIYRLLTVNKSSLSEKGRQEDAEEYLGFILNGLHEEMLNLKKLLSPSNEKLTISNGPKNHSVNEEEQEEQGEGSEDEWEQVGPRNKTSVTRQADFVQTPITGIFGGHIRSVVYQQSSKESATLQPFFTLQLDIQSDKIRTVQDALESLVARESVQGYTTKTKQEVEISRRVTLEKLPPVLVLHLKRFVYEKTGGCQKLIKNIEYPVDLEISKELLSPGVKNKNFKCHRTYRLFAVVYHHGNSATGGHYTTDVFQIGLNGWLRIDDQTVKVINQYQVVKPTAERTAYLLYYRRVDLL
Sequence of UCHL1 (P09936 whole entry, looked up): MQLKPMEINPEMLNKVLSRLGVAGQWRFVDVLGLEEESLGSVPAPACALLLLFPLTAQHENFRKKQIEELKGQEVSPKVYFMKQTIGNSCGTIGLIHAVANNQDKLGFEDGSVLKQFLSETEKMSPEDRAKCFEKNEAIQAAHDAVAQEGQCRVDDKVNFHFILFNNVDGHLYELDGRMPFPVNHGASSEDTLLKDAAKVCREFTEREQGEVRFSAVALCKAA

Cl.Cn1nccc1C(NC(=O)CCl)c1ccccc1 (stereo not given)
active: [5] -1.03
inactive: [1] -0.147 | [2] -0.872 | [3] 0.0203 | [4] -0.597 | [6] 0.209 | [7] -0.353 | [8] -0.0201 | [9] -0.218 | [10] -0.0928
